This is an account of results in ChEMBL document CHEMBL3988442, “University of Dundee, Small-Polar-MMV Screening Library” (2021).

SMILES strings stand for the structures. The whole screen tested about 48,000 compounds, of which about 13,000 (27%) showed an effect of 50% or more. The list shows a part of the results.

The subject of this experiment is Wolbachia pipientis. The experiment in a line: Anti-Wolbachia Cell-Based Screen. On the set-up: scale not given: in the data most compounds retested in dose-response had high values. The experiment is classed as functional. The conditions noted are these: 5 µM.
Take `COCCNS(=O)(=O)c1ccc2c(c1)CCN(C(=O)c1cncn1C)C2`: the “Percent Effect” value is on record as -12.86%.
Turning to `Cc1cc(NC(C)C(=O)NCC(F)(F)F)nc(-c2ccncc2)n1` (stereo unspecified), the “Percent Effect” value is recorded as 14.05%.
For the compound `COC(=O)c1ccc(OC)c(OC23CCCN(CC2)C3)c1` (stereo unspecified), the “Percent Effect” value is listed as 94.41%.
`O=C(Nc1cccn(Cc2ccccc2)c1=O)c1ccncc1F`: the “Percent Effect” value was determined as -8.682%.
With `Cc1cc(C2CCNCC2)nc(-c2ccsc2)n1.Cl`, the “Percent Effect” value worked out at 168.5%.
Turning to `CCN(CC1CCCO1)S(=O)(=O)N1CCCCCC1` (stereo unspecified), the “Percent Effect” value worked out at 99.13%.
Consider `CCOc1ccc2ccccc2c1CNCC1CCS(=O)(=O)C1.Cl` (stereo unspecified), for which the “Percent Effect” value was determined as -1.499%.
With `CCSCCC(=O)NCc1cc2n(n1)CCN(C(=O)N(C)C)C2` the figure was -0.2016%.
Take `O=C(c1ccc2[nH]nnc2c1)N1C[C@H](O)[C@]2(CCCO2)C1`: the “Percent Effect” value is given as 107.9%.
In the case of `Cl.Cl.O=C(NCc1cncc2c1CCN(Cc1ccccc1)C2)C1CC1`, the “Percent Effect” value is 12.37%.
With `CCOc1ccc(NC(=O)c2oc(CC)cc2C)cc1CO` the figure was -16.02%.
As for `Cn1cccc1C(=O)N1CCc2ncnc(N3CCOCC3)c2CC1`, the “Percent Effect” value is on record as -2.151%.
For the compound `O=C(CCc1cccs1)N1CCC(N2CCNC2=O)CC1`, the “Percent Effect” value came out at 8.278%.
Turning to `CN(Cc1noc2c1CCCC2)C(=O)C1CCOc2ccccc2C1` (stereo unspecified), the “Percent Effect” value is -27.45%.
For the compound `CO[C@@H]1CC[C@@H](NS(=O)(=O)c2cn(C)nc2C)[C@H]1O`, the “Percent Effect” value amounted to 86.74%.
`COCCN(C(=O)c1cnccn1)c1nc2c(s1)CCc1c-2cnn1C`: the “Percent Effect” value turned out to be 99.99%.
Under `O=C(NC1(c2nccs2)CCCC1)c1cc(C2CC2)on1` stands -6.868%; under `COCCN1CCCc2sc(C(=O)NCC3CCCO3)nc21` (stereo unspecified), 104.4%; under `Cc1cscc1C(=O)NC1CC(=O)N(C(C)C)C1=O` (stereo unspecified), -19.94%.
Take `CC(C)(C)c1csc(C2CCCCN2C(=O)CCn2cncn2)n1` (stereo unspecified): the “Percent Effect” value was -13.47%.
Take `O=C1NC2(CCN(Cc3ccccc3Cl)CC2)CC1c1ccccc1` (stereo unspecified): the “Percent Effect” value is recorded as 14.18%.
For the compound `O=C([C@H]1COC[C@H]2CN(Cc3ccco3)C[C@H]21)N1CCCO1`, the “Percent Effect” value was -9.766%.
`CC1COCCN1Cc1nc(Cc2ccccc2)no1` (stereo unspecified): the “Percent Effect” value is on record as 106.6%.
Under `CCc1ccc(CN2CC[C@@H]3CN(S(C)(=O)=O)CCO[C@@H]3C2)o1.O=C(O)C(F)(F)F` stands 2.069%.
With `Cc1nn(C)c(C)c1C1CCCN1Cc1cccc(C(N)=O)c1` (stereo unspecified), the “Percent Effect” value is 1.349%.
`COCCN1CCC(CNC(=O)C2(c3ccccc3)CCOCC2)C1` (stereo unspecified): the “Percent Effect” value was determined as 84.82%.
`O=C(c1cnc2c(c1)CCC2)N1CCCC(CO)(CC2CC2)C1` (stereo unspecified): the “Percent Effect” value is on record as -2.632%.
Under `CN(C)CC1CN(Cc2cc(Cl)cc3cccnc23)CCO1` (stereo unspecified) stands -1.777%; under `CN(Cc1ncnn1C)C(=O)CCn1ccc2ccccc21`, -15.17%.
Take `O=C1NCCCCC1NS(=O)(=O)N1CCCCCC1` (stereo unspecified): the “Percent Effect” value is on record as 41.49%.
Under `COCCC(=O)N1Cc2nc3c(C)c(-c4cccs4)nn3c(O)c2C1` stands 108.4%.
`Cc1nc(C)n(CC2CCCN(CCCS(=O)(=O)N(C)C)C2)n1` (stereo unspecified): the “Percent Effect” value is given as -11.1%.
Turning to `O=S(=O)(NC1=NCN(CCc2cccs2)CN1)c1ccc(F)cc1`, the “Percent Effect” value is 4.244%.
As to `O=C(C1CCOC1)N1CCc2ncnc(-c3cccnc3)c2CC1` (stereo unspecified), the “Percent Effect” value is given as 8.249%.
With `Cc1cccc(OCC(O)CN2CCC(Cn3cccn3)CC2)c1` (stereo unspecified) the figure was 104.3%.
For `C[C@@H]1CN(c2nc(N)nc3c2CCC3)CC[C@@]1(O)C1CCC1`, the “Percent Effect” value is -3.571%.
As for `O=C(NCCN1CCCCC1)c1nc(-c2ccc3cc[nH]c3c2)no1`, the “Percent Effect” value was 1.073%.
As to `CN1CCCN(C(=O)c2cc(-c3cc[nH]n3)n3ccccc23)CC1.O=C(O)C(F)(F)F.O=C(O)C(F)(F)F`, the “Percent Effect” value is 9.313%.
Consider `O=C(c1ccccn1)N1CCC(c2nccn2Cc2ccncc2)CC1`, for which the “Percent Effect” value stood at 7.014%.
Turning to `CC(NC(=O)C1CCN(C(=O)C2CC2)CC1)c1nncn1C(C)C` (stereo unspecified), the “Percent Effect” value was -33.62%.
`CCCn1nc(C)c2c1NC(=O)CC2c1ccc(CN2CCCC2)s1` (stereo unspecified): the “Percent Effect” value is given as 1.67%.
As for `CC(C)(C)S(=O)(=O)c1ccc(N2CCN(c3ccccc3)CC2)nn1`, the “Percent Effect” value is on record as 15.82%.
Consider `CC(C)N(C)CCCNC(=O)c1cnc(-c2ccccc2)nc1`, for which the “Percent Effect” value was -3.501%.
`Cc1nc(CN2C(=O)C[C@@H]3[C@@H]2CCN3Cc2cnn(C)c2)cs1`: the “Percent Effect” value is reported as 96.83%.
As for `O=C1CCCN1CCCC(=O)N1CCCC(Cc2cccnc2)C1` (stereo unspecified), the “Percent Effect” value came to 77.87%.
For `Nc1nccnc1C(=O)N1CC(OCc2cccc3ccccc23)C1`, the “Percent Effect” value is -5.576%.
In the case of `c1sc(C2CCCCC2)nc1CN1CCn2c(nnc2C2CC2)C1`, the “Percent Effect” value is 99.95%.
Turning to `COc1ccc(CC(=O)N2CCCC2Cn2cc(C)cn2)cc1OC` (stereo unspecified), the “Percent Effect” value was 112.4%.
Under `CC(C)c1ccc(/C=C/CC(=O)NC2CCN(C(N)=O)C2)cc1` (stereo unspecified) stands -19.1%; under `CC(C)CNC(=O)CC1OCCc2ccsc21` (stereo unspecified), -17.3%; under `CCS(=O)(=O)Cc1ccn(-c2cccc(F)c2)n1`, -0.3225%.
Turning to `Cc1cn(CC(=O)NC2CCC(C(=O)O)CC2)c2ccccc12` (stereo unspecified), the “Percent Effect” value was -7.822%.
Under `N[C@H]1CN(C(=O)c2ccccc2OCCc2ccccc2)C[C@@H]1C1CC1` stands 18.87%.
With `CN(Cc1cnn(C)c1)C(=O)C1COCC(=O)N1Cc1ccccc1` (stereo unspecified) the figure was 16.93%.
As to `Cn1ccnc1SCCNc1nccc(C(F)(F)F)n1`, the “Percent Effect” value is given as -12.11%.
With `CCCN1CCCn2nc(CNS(=O)(=O)c3ccc(C)cc3)cc2C1`, the “Percent Effect” value was -4.266%.
On to `Cc1ccc(C(=O)N2CCc3ncccc3C2)cc1N1CCNC1=O`, for which the “Percent Effect” value was 0.3953%.
As to `CCCN1CCN(C(=O)c2ccc3ccccc3n2)[C@H]2CS(=O)(=O)C[C@H]21`, the “Percent Effect” value is 2.901%.
For the compound `Cc1ccc([C@@H]2CN(C(=O)c3csc(C)n3)C[C@H]2NC(=O)C2CC2)cc1`, the “Percent Effect” value was -2.75%.
Under `CCCc1nc(C(=O)N2C[C@H](CO)C[C@H](CN3CCOCC3)C2)cs1` stands -13.1%.
Regarding `CC(C)(C)NC(=O)C1CCCCN1Cc1nccn1CC(F)(F)F` (stereo unspecified), the “Percent Effect” value is -2.197%.
Regarding `c1cncc(-c2nc3c(c(NCC4(c5ccncc5)CC4)n2)CCC3)c1`, the “Percent Effect” value was -14.36%.
On to `O=C1NCC2(CCCN(Cc3ccccc3OCCO)C2)O1` (stereo unspecified), for which the “Percent Effect” value is reported as -12.98%.
In the case of `CC(C)NC(=O)c1nc2c(s1)CCCN2c1ccccc1`, the “Percent Effect” value was 7.229%.
Turning to `COCCN(Cc1ccccn1)C(=O)CC1OCCc2sccc21` (stereo unspecified), the “Percent Effect” value is recorded as 9.879%.
Turning to `CNc1ccc(CC2CCCN(Cc3c[nH]cn3)C2)nn1` (stereo unspecified), the “Percent Effect” value is on record as 113.9%.
Consider `CN1CCCC(Cc2ccnc3ccncc23)CC1` (stereo unspecified), for which the “Percent Effect” value is given as -6.52%.
Take `c1cc2c(cc1CN(Cc1nc(C3CC3)no1)C1CCCC1)OCO2`: the “Percent Effect” value was determined as 88.61%.
For `O=C(Nc1ccc(F)cc1)C1CNCCN1C(=O)CCc1cccnc1` (stereo unspecified), the “Percent Effect” value is -3.468%.
On to `Nc1nc(C2CCN(C(=O)c3cncs3)CC2)cs1`, for which the “Percent Effect” value is -2.594%.
Turning to `COC(=O)N1CCc2ccccc2C1C(=O)NCc1ccco1` (stereo unspecified), the “Percent Effect” value is on record as 14.18%.
Turning to `Cc1ccccc1-c1noc(CN2CCC(c3ccn[nH]3)CC2)n1`, the “Percent Effect” value was -44.64%.
With `O=C(CCc1ccc2c(c1)OCO2)N1CCCCC1Cn1cccn1` (stereo unspecified) the figure was 137.4%; with `CC(NCCCc1cnn(C)c1)c1ccc(Br)s1` (stereo unspecified), 0.1879%; with `CNC(=O)c1cc2c(nc1N(C)C)CCN(c1ncccn1)CC2.O=C(O)C(F)(F)F`, 100.6%.
With `COCCc1noc(-c2ccc(=O)[nH]c2)n1`, the “Percent Effect” value is listed as -16.05%.
Regarding `O=C(c1ccccc1OC1CCCC1)N1CCCC(n2cncn2)C1` (stereo unspecified), the “Percent Effect” value was determined as 131.9%.
With `CC[C@H]1COCCN1C(=O)c1cnc(N2CCN(C)CC2)nc1C` the figure was -29.22%; with `CC(C)(C)Cc1nnc(NCc2ccsc2)o1`, -6.79%.
As to `NC(=O)C1=NC2=NS(=O)(=O)c3ccccc3N2N1Cc1ccc(Cl)cc1`, the “Percent Effect” value is 1.46%.
Under `COc1ccccc1CN1CCc2c(nc(-c3ccccn3)[nH]c2=O)C1` stands 118.7%; under `Cc1nc(-c2cccs2)ccc1C(=O)N1CCN(CC(C)O)CC1` (stereo unspecified), 6.494%; under `COCCOCC(=O)NC(C#N)c1ccccc1C` (stereo unspecified), -6.044%.
For `CC1CCN(c2nc(O)cc(C3CC(=O)N(C4CCCCC4)C3)n2)CC1` (stereo unspecified), the “Percent Effect” value was found to be 162.6%.
In the case of `Cc1ncnc2c1CCN(Cc1nccs1)CC2.O=C(O)C(F)(F)F`, the “Percent Effect” value is on record as -9.134%.
Consider `CCC1CN(CCNC(C)=O)CCN1CCOC` (stereo unspecified), for which the “Percent Effect” value was determined as 1.458%.
With `O=S(=O)(NCCn1cc(C2CCCNC2)nn1)c1ccc(Cl)cc1` (stereo unspecified) the figure was 7.811%.
With `O=C([C@@H]1Cc2[nH]cnc2CN1CC1CC1)N1CCCC1` the figure was 2.393%; with `CCC1CN(CCCNS(C)(=O)=O)c2ccccc2O1` (stereo unspecified), -7.766%; with `CN(C)c1cc(CNC(=O)Nc2ccc(S(C)(=O)=O)nc2)ccn1`, -6.104%.
`O=C(CS(=O)(=O)Cc1cccc(Br)c1)Nc1cn[nH]c1`: the “Percent Effect” value is reported as 6.351%.
With `O=C(c1cccn1Cc1cccs1)N1CCCC1Cn1cccn1` (stereo unspecified) the figure was 4.58%.
With `Cc1cc(C)c(Cn2cncn2)cc1CN1CC[C@H](CO)[C@@H](O)C1` the figure was 2.193%; with `CCN1CCC2(CN(C(C)=O)CC23CCN(CC2CC2)CC3)C1=O.O=C(O)C(F)(F)F` (stereo unspecified), -51.48%; with `O=C(c1nc(=O)[nH]c2ccccc12)N1CCCC(CC2CC2)(C(=O)O)C1` (stereo unspecified), -2.768%.
Take `CC(C)CS(=O)(=O)CC(=O)NC1CCCCNC1=O` (stereo unspecified): the “Percent Effect” value was found to be 105%.
Consider `Cc1nc(N2CCN(C(=O)c3cccnc3)CC2)cc(-n2cccc2)n1`, for which the “Percent Effect” value is 13.16%.
Regarding `COc1ccc(CCC(=O)N2CCCCC2Cn2cccn2)cc1F` (stereo unspecified), the “Percent Effect” value was found to be 155.4%.
`CCN1CCOC(CNCc2csc(C)n2)C1` (stereo unspecified): the “Percent Effect” value was 88.2%.
For the compound `CC(C)CC1COCCN1C(=O)Cc1cccs1` (stereo unspecified), the “Percent Effect” value is -4.501%.
Under `CC(Cn1cccn1)NC(=O)NCc1ccc(C(N)=O)cc1` (stereo unspecified) stands 167.3%.
